Numbering of substitutions follows the chain as printed; changes in the protein carry UniProt numbers. Over roughly 16,000 sequences, “ka relative to ugcaugu” has its median near 0.096; the highest 2% begin near 0.35. This is one part of a sample in which the highest values are shown more often than they occur.
T1: RBFOX1 RRM RbFoxmut (Fox-RRM*) (Homo sapiens, UniProt Q9NWB1 109-208, R118D;E147R;N151S;E152T)
T1 sequence: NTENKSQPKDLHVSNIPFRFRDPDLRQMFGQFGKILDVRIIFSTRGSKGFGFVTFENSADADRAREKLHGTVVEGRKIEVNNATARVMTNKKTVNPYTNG

B1: CCUUUUU (DNA:RNA)
RNA: GGGAGACCGGAAUUCAGAUUGUCCCCUUUUUUUAAAUCCCGUCGUAGCCACCA
DNA 1: CAATCTGAATTCCGGTCTCCC
DNA 2: TGGTGGCTACGACGGGATT
B2: CGCACUG (DNA:RNA)
RNA: B1 RNA with C26G, U27C, U28A, U29C, U31G
DNA 1: CAATCTGAATTCCGGTCTCCC
DNA 2: TGGTGGCTACGACGGGATT
B3: GUAUUUU (DNA:RNA)
RNA: B1 RNA with C25G, C26U, U27A
DNA 1: CAATCTGAATTCCGGTCTCCC
DNA 2: TGGTGGCTACGACGGGATT
B4: AGGAGAC (DNA:RNA)
RNA: GGGAGACCGGAAUUCAGAUUGUCCAGGAGACUUAAAUCCCGUCGUAGCCACCA
DNA 1: CAATCTGAATTCCGGTCTCCC
DNA 2: TGGTGGCTACGACGGGATT
B5: AGGGAUG (DNA:RNA)
RNA: B4 RNA with A28G, G29A, A30U, C31G
DNA 1: CAATCTGAATTCCGGTCTCCC
DNA 2: TGGTGGCTACGACGGGATT
B6: AGGAGGA (DNA:RNA)
RNA: B4 RNA with A30G, C31A
DNA 1: CAATCTGAATTCCGGTCTCCC
DNA 2: TGGTGGCTACGACGGGATT
B7: AGGAUGU (DNA:RNA)
RNA: B4 RNA with G29U, A30G, C31U
DNA 1: CAATCTGAATTCCGGTCTCCC
DNA 2: TGGTGGCTACGACGGGATT
B8: AGGAUUG (DNA:RNA)
RNA: B4 RNA with G29U, A30U, C31G
DNA 1: CAATCTGAATTCCGGTCTCCC
DNA 2: TGGTGGCTACGACGGGATT
B9: ACCAGGA (DNA:RNA)
RNA: B4 RNA with G26C, G27C, A30G, C31A
DNA 1: CAATCTGAATTCCGGTCTCCC
DNA 2: TGGTGGCTACGACGGGATT
B10: AGGAAUG (DNA:RNA)
RNA: B4 RNA with G29A, A30U, C31G
DNA 1: CAATCTGAATTCCGGTCTCCC
DNA 2: TGGTGGCTACGACGGGATT
B11: AGGGGGA (DNA:RNA)
RNA: B4 RNA with A28G, A30G, C31A
DNA 1: CAATCTGAATTCCGGTCTCCC
DNA 2: TGGTGGCTACGACGGGATT
B12: AGGAAUC (DNA:RNA)
RNA: B4 RNA with G29A, A30U
DNA 1: CAATCTGAATTCCGGTCTCCC
DNA 2: TGGTGGCTACGACGGGATT

Target: T1, RBFOX1 RRM RbFoxmut (Fox-RRM*)
Test: EMSA; HiTS-Eq, 1 nM pool, 10 min; buffer printed only for the single-RNA assays: 10 mM Tris pH 7.5, 150 mM NaCl, 3.4 mM EDTA, 0.001% NP-40, 30 C
Conditions: tags: His6 N-terminal (pET28a); label: 5' 32P
Method in brief: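 Purified RbFox RRM, wild type or mutant, was incubated for 10 min in 50 µL with 1 nM of a 5′-radiolabelled RNA pool carrying 7 randomized nucleotides, whose flanks were annealed to DNA oligonucleotides, over a series of increasing protein concentrations. Unbound RNA was resolved on 8% native PAGE, cut out, reverse-transcribed, barcoded by PCR and sequenced on an Illumina HiSeq 2500. Relative association constants were derived from changes in read counts for each RNA species versus the control reaction and normalised to the cognate motif.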

Binder	binding signal
B1	0.0758 KA relative to UGCAUGU
B2	0.125 KA relative to UGCAUGU
B3	0.118 KA relative to UGCAUGU
B4	0.0904 KA relative to UGCAUGU
B5	0.476 KA relative to UGCAUGU
B6	0.084 KA relative to UGCAUGU
B7	0.339 KA relative to UGCAUGU
B8	0.583 KA relative to UGCAUGU
B9	0.0755 KA relative to UGCAUGU
B10	1.4 KA relative to UGCAUGU
B11	0.149 KA relative to UGCAUGU
B12	0.261 KA relative to UGCAUGU
